The list is not random: actives were taken first. Their share in the collection is about 19%.
KB-V1 MDR tox: qHTS assay for MDR1-selective chemotherapeutics: Primary screen using the drug-selected MDR subline cells KB-V1; hit rate 3.4% among 400,000; KB-V1 MDR cells viability, CellTiter-Glo, 72 h; Potency, µM (titrated, usually from 46.1 µM), usual class: cytotoxic; AID 1347076, 2019; also: nearly all actives have a fitted effect of over 60% in size
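Cytotoxicity toward P-gp-expressing KB-V1 cells was determined as loss of CellTiter-Glo luminescence after 72 h at 37 degrees C. Compounds were tested in quantitative HTS format across a concentration range, with curves fitted to normalized data.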
KB-3-1 cytotox: qHTS assay for MDR1-selective chemotherapeutics: Primary screen using the parental adenocarcinoma cell KB-3-1. KB-3-1 viability, CellTiter-Glo ATP luminescence, 72 h. Potency, µM (titrated, usually from 46.1 µM), hits mostly cytotoxic. hit rate 1.4% among 400,000; also: nearly all actives have a fitted effect of over 60% in size
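Cells are dispensed, compounds pinned in, plates held at 37 °C for 72 h, then CellTiter-Glo is added and luminescence read after 10 minutes. Cell line: parental KB-3-1 in phenol-red-free DMEM, 10% FBS.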
TDP1 cell noCPT: qHTS for Inhibitors of human tyrosyl-DNA phosphodiesterase 1 (TDP1): qHTS in cells in absence of CPT. DT40 Tdp1-/- hTDP1 cells, no CPT, ATP luminescence, 48 h. Potency, µM (series often up to 46.2 µM), for inactives: top-dose activity change, negative = growth inhibition, usual class: inhibitors. hit rate 15% among 420,000. AID 686978, 2013; also: nearly all actives have a fitted effect of over 55% in size
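Seeded 400 DT40-hTDP1 cells/well (vehicle DMSO, no 20 nM CPT); pinned compounds; ≥48 hr at 37 °C; CellTiter-Glo luminescence as viability measure.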
HT1080 IDH1KD tx: qHTS for induction of synthetic lethality in tumor cells producing 2HG: qHTS for the HT-1080-IDH1KD cell line. HT-1080 IDH1 knockdown viability, ATP luminescence, 48 h. Potency, µM (series often up to 46.1 µM), for inactives: at the highest dose activity, negative = toxicity, most hits filed as cytotoxic. hit rate 2% among 360,000. AID 686971, 2013;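 also: 0% = DMSO wells and -100% = cell-free medium wells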
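Using the IDH1-knockdown HT-1080 line run in the same batch and compound series as the NT line, viability after 48 h at 37 °C was determined by CellTiter-Glo luminescence and expressed as % activity.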
TDP1 cell CPT: qHTS for Inhibitors of human tyrosyl-DNA phosphodiesterase 1 (TDP1): qHTS in cells in presence of CPT | chicken DT40 Tdp1-/-;hTDP1 cells + 20 nM CPT, ATP luminescence, 48 h | Potency, µM (top dose mostly 46.2 µM), for the others: top-dose activity change, negative = growth inhibition, hits mostly inhibitors | hit rate 12% among 420,000; also: nearly all actives have a fitted effect of over 55% in size
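Chicken DT40 Tdp1-/- cells stably complemented with human TDP1 were seeded at 400 cells/well in medium containing 20 nM camptothecin, exposed to pin-transferred compounds, and grown at 37 °C for at least 48 hr. Viability was read as ATP luminescence.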
HT1080NT lethal: qHTS for induction of synthetic lethality in tumor cells producing 2HG: qHTS for the HT-1080-NT fibrosarcoma cell line. HT-1080-NT fibrosarcoma viability, CellTiter-Glo ATP luminescence, 48 h. Potency, µM (titrated, usually from 46.1 µM), without a hit: at the top dose activity, negative = less viability, most hits filed as cytotoxic. hit rate 1.6% among 360,000;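 also: NT is the 2HG producing partner of a matched IDH1 knockdown line; 0% = DMSO-treated cells and -100% = media-only wells without cells; nearly all actives have a fitted effect of over 55% in size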
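Read-out is CellTiter-Glo luminescence after 10 minutes at room temperature, following 48 hours' compound treatment of HT-1080-NT cells (750 cells/well, RPMI, 5% FBS, 37 degrees C).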
* = called active by the depositor; i = inactive; ? = inconclusive; · = no result given; [ ] = remark or other dose. Calls follow the shape of the dose curve; as a rule, active = well fitted curve in the direction sought with a large enough effect; inconclusive = small, poorly fitted or top-dose-only effect, or another doubt; inactive = no such curve, though single readings can be large; an effect the other way counts as inactive or inconclusive. Unless noted, % is scaled to controls: 0 for no effect and ±100 for the full control effect; potency is read from the fitted curve at half-maximal effect.

SMILES | KB-V1 MDR tox | KB-3-1 cytotox | TDP1 cell noCPT | HT1080 IDH1KD tx | TDP1 cell CPT | HT1080NT lethal
CC(N=Cc1ccccc1O)c1ccccc1 (stereo not given) | i | i | -5% | -6% | -22% | 2%
CCn1c(COc2ccc(OC)cc2)nc2ccccc21 | ? | i | ? | -18% | -5% | -1%
C[C@H](CO)N1C[C@H](C)[C@H](CN(C)C(=O)Nc2ccccc2F)OCc2cnnn2CCCC1=O | i | i | 5% | 15% | 0% | 4%
CSc1cnn(CCC#N)c(=O)n1 | i | i | -25% | 23% | -21% | 18%
O=C(CCCc1nc(-c2ccc(Cl)cc2)no1)NCc1ccco1 | i | i | 12µM* | · | 7.3µM* | ·
COc1ccc(C(=O)OCc2ccccc2C#N)cc1S(=O)(=O)N1CCOCC1 | ? | i | -27% | 7% | 2% | -2%
Clc1ccc(CCNC(c2ccc(Cl)cc2)c2nnc(-c3ccccc3)o2)cc1 (stereo not given) | i | i | 23µM* | · | ? | ·
Cc1cccc(N=C2NC(=O)/C(=C/C=C/c3ccco3)S2)c1 | ? | ? | 23µM* | -28% | 13µM* | -12%
CCOc1ccc(N=C2SC(C(=O)Nc3ccccc3C#N)C(N)=C2C(=O)Nc2ccc(Cl)cc2)cc1 (stereo not given) | i | i | 4% | 9% | 2% | 10%
CC(C)c1ccc(NC(=O)Nc2csc3c2CCCC3)cc1 | i | ? | ? | · | ? | ·
CC[C@]12c3[nH]c4ccc(OC)cc4c3CCN1C(=O)C(CC(=O)NC/C=C(\C)CCC=C(C)C)C[C@@H]2C(=O)N1CCN(C(=O)C2CC2)CC1 (stereo not given in full) | ? | i | ? | -12% | ? | -2%
O=C(c1ccco1)N1CCN(C(=O)c2ccc(-c3ccc([N+](=O)[O-])cc3)o2)CC1 | · | · | ? | -1% | 23µM* | 7%
CCOc1ccc2nc(NC(=O)CCn3cccc3)sc2c1 | i | i | -2% | -8% | -9% | -14%
O=C(N/N=C/c1ccc(Cl)cc1Cl)c1ccc2nc[nH]c2c1 | i | i | ? | 1% | ? | -3%
CC1(C)CC(=O)C(C(=O)/C=C/NCCc2ccccc2)C(=O)C1 | i | i | ? | ? | -25% | ?
CCCNC(=S)N1CCN(c2nc(-c3ccc(C)cc3)cs2)CC1 | ? | i | ? | -16% | ? | -24%
CS(=O)(=O)N(CC(=O)N1CCN(c2ccc(F)cc2)CC1)c1cccc(Cl)c1 | 9.2µM* | i | ? | -15% | -1% | -19%
Cc1cccc(Nc2nc(-c3ccncc3)cs2)c1 | ? | i | ? | ? | ? | -25%
CC(=O)N(C)c1cc([N+](=O)[O-])ccc1OCc1ccccc1 | 21µM* | i | -22% | -4% | -9% | 0%
COc1cccc(/C=C/c2ccnc3ccccc23)c1OC | i | i | 11µM* | · | ? | ·
Cc1ccc(CNC(=O)c2c3c(nc4ccccc24)C(=O)N(C2CCCCC2)C3)cc1 | i | i | 16µM* | · | ? | ·
Cc1ccc(S(=O)(=O)N2CC3(O)CN(C(=O)OC(C)C)N(C(=O)OC(C)C)CC3(OC(=O)NCc3ccccc3)C2)cc1 (stereo not given) | i | i | 21µM* | -6% | ? | -5%
CCOc1ccc(CCNC(=O)Cn2ccc3cc(S(=O)(=O)N4CCCCC4)ccc32)cc1 | i | i | ? | · | ? | ·
CCCCc1ccc(NC(=O)COC(=O)c2ccccc2OCC(=O)Nc2ccc(Br)cc2)cc1 | i | ? | ? | · | 11µM* | ·
O=C(CCC1N=C2c3ccccc3N=C(SCc3ccc(F)cc3)N2C1=O)NCc1cccs1 (stereo not given) | i | i | -7% | · | 1% | ·
SMILES | KB-V1 MDR tox | KB-3-1 cytotox | TDP1 cell noCPT | HT1080 IDH1KD tx | TDP1 cell CPT | HT1080NT lethal
CCCCOc1ccc(C(=O)Nc2ccc(N3CCN(C(C)=O)CC3)cc2)cc1 | 2.6µM* | i | ? | 11% | -11% | 13%
CCNc1cc2c(cc1O)CCC1C2CCC2(C)C(O)CCC12 (stereo not given) | ? | ? | 23µM* | -11% | 7.3µM* | -9%
CCn1c(/N=C/c2c[nH]c3ccccc23)nc2ccccc21 | i | i | ? | ? | ? | 24%
CCn1c(SCC(=O)c2ccccc2)nc2c(c1=O)SC(C)C2 (stereo not given) | i | i | ? | -27% | ? | -22%
Cc1cccc(NC(=O)C(=O)NCCc2csc(-c3ccc(C(F)(F)F)cc3)n2)c1C | · | · | -26% | · | -27% | ·
O=C(c1cc(C2CC2)nn1-c1ccccc1)N1CCN(Cc2c(F)cccc2Cl)CC1 | i | i | ? | 0% | ? | 2%
O=C(Nc1cccc(S(=O)(=O)N2CCCCC2)c1)c1ccc(OCC2CCCO2)cc1 (stereo not given) | 8.2µM* | i | 16µM* | -11% | 21µM* | -12%
CCCCCNC(=O)C(c1ccc(OC)cc1)n1c(=O)c(-c2ccco2)nc2ccccc21 (stereo not given) | 18µM* | ? | 12µM* | 15µM* | 16µM* | 26µM*
C[C@]1(C(=O)NCc2cc(F)cc(C(F)(F)F)c2)C=C[C@@H](Cc2ccccc2)N1C(=O)c1ccccc1 | ? | i | ? | -11% | 16µM* | ?
COc1cc(/C=C(\C#N)c2nc3ccccc3c(=O)[nH]2)cc(OC)c1OC | i | i | · | · | · | ·
Cc1cc(CSc2ccc(Cl)cc2)ccc1N | i | i | -14% | -7% | 2% | -15%
CCOc1ccc(-c2[nH]ncc2Oc2ccccc2OCC)c(O)c1 | i | i | ? | ? | 6.5µM* | ?
Cc1coc(C)c1C(=O)CC1(O)C(=O)N(CCc2ccccc2)c2ccccc21 (stereo not given) | ? | i | ? | -3% | ? | 4%
CC(C)c1ccc([C@@H]2O[C@H](CCc3ccccc3)Cc3[nH][nH]c(=O)c32)cc1 | i | i | ? | 7% | -29% | 7%
COC(=O)CN(c1cc(Cl)ccc1OC)S(=O)(=O)c1ccc(OC)c(OC)c1 | 2.3µM* | i | -24% | -1% | ? | 3%
O=c1c(-c2ccccc2)n[nH]c2ccccc12 | i | i | ? | 1% | -6% | -1%
CC[C@]12c3[nH]c4cc(-c5ccco5)ccc4c3CCN1C(=O)[C@@H](CC(=O)NCCC1=CCCCC1)C[C@@H]2C(=O)N1CCN(C(=O)c2ccco2)CC1 | i | ? | 18µM* | -26% | 21µM* | -19%

Screening results as filed in PubChem BioAssay.
